ALOX12 inh = ALOX12 (human) lipoxygenase inhibition | P18054 | purified 12hLO, xylenol orange hydroperoxide absorbance | Potency, µM (titrated, usually from 108 µM), for the others: top-dose activity change, negative = inhibition, hits mostly inhibitors | 580,000 tested, 1.1% active; also: potency is read from the fitted curve at half-maximal effect
Target sequence (P18054 whole entry, looked up): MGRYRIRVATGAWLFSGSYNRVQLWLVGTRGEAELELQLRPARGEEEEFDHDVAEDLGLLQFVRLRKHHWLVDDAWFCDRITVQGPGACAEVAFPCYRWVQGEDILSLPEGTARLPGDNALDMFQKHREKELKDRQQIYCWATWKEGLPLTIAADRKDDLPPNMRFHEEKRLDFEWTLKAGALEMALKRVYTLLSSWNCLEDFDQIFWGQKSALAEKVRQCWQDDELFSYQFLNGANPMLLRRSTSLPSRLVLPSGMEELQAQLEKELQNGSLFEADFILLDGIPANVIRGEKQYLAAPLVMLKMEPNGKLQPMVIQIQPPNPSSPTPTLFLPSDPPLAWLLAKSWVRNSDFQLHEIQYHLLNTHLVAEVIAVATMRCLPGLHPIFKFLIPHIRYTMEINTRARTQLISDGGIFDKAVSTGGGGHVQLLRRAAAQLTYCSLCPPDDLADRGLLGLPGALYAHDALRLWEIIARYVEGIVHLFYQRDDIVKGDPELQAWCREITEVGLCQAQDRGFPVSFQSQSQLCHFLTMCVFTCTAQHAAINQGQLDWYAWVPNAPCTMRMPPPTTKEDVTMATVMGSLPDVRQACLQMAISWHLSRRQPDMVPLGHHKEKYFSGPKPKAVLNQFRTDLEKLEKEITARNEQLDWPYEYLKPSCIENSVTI
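Hydroperoxide product was detected by ferrous iron/xylenol orange as the 573 to 405 nm absorbance ratio. Arachidonic acid at 40 uM (final) was turned over for 30 min at room temperature by 150 nM human 12hLO, pH 7.0 Hepes buffer, after 15 min compound preincubation.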
HT1080NT lethal = kills 2HG-producing HT-1080-NT fibrosarcoma cells. HT-1080-NT fibrosarcoma viability, CellTiter-Glo ATP luminescence, 48 h. Potency, µM (highest dose often 46.1 µM), for the others: top-dose activity, negative = less viability, actives largely listed as cytotoxic. 360,000 tested, 1.6% active. AID 686970;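 also: NT is the 2HG producing partner of a matched IDH1 knockdown line; potency is read from the fitted curve at half-maximal effect; 0% = DMSO-treated cells and -100% = media-only wells without cells; nearly all actives have a fitted effect of over 55% in size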
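HT-1080-NT fibrosarcoma cells (2HG-overproducing), 750 cells/well in RPMI with 5% FBS, dosed after 2 h and incubated 48 h at 37C. CellTiter-Glo luminescence normalized to DMSO and no-cell wells; concentration-response curves fitted and classed.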
HT1080 IDH1KD tx = toxicity to HT-1080 IDH1 knockdown cells (counter line); AID 686971; 360,000 tested, 2% active; HT-1080 IDH1 knockdown viability, ATP luminescence, 48 h; Potency, µM (highest dose often 46.1 µM), without a hit: top-dose activity, negative = toxicity, hits mostly cytotoxic;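 also: potency is read from the fitted curve at half-maximal effect; 0% = DMSO wells and -100% = cell-free medium wells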
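% activity derives from luminescence (CellTiter-Glo), normalised to DMSO and no-cell wells. HT-1080-IDH1KD cells, 750/well, had 48 h compound exposure at 37 °C.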
DT40 TDP1 no CPT = qHTS for Inhibitors of human tyrosyl-DNA phosphodiesterase 1 (TDP1): qHTS in cells in absence of CPT. DT40 Tdp1-/- hTDP1 cells, no CPT, ATP luminescence, 48 h. Potency, µM (top dose mostly 46.2 µM), for inactives: at the highest dose activity change, negative = growth inhibition, actives largely listed as inhibitors. 420,000 tested, 15% active; also: potency is read from the fitted curve at half-maximal effect; nearly all actives have a fitted effect of over 55% in size
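Luminescent ATP content (CellTiter-Glo) served as the growth readout. Knockout chicken DT40 cells expressing human TDP1 were exposed to compounds without camptothecin for a minimum 48 hr at 37 °C.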
IL1B secr inh = inhibitors of inflammasome signaling (IL-1 beta secretion) | activity change, % at 57.5 µM | AID 743279 | 360,000 tested, 4.7% active | THP-1 LPS/ATP IL-1B secretion, AlphaLISA, 16 h; hits give low values; in the data active = activity change below about -50%; inconclusive = mostly about -30% to -49%
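Secreted IL-1B measured by AlphaLISA bead assay after 16 h compound exposure of THP-1 cells; compounds (final up to 57.5 uM) added 1 h before LPS (250 ng/mL) and ATP (1.25 mM) stimulation; lower signal means less secretion.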
TDP1 cell CPT = DT40-hTDP1 cell growth loss with CPT | chicken DT40 Tdp1-/-;hTDP1 cells + 20 nM CPT, ATP luminescence, 48 h | Potency, µM (highest dose often 46.2 µM), for the others: at the highest dose activity change, negative = growth inhibition, actives largely listed as inhibitors | 420,000 tested, 12% active | AID 686979; also: potency is read from the fitted curve at half-maximal effect; nearly all actives have a fitted effect of over 55% in size
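Cell growth measured by CellTiter-Glo luminescence after a minimum 48 h, 37 C compound exposure with 20 nM CPT in Tdp1-knockout DT40 cells stably expressing hTDP1, seeded 400/well; qHTS titration format.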
* marks the source's active call; other numbers are inactive results; ? = inconclusive; / = not tested or not shown; [ ] = remark or other dose. The sample as a whole holds a higher share of hits than the screen did. Unless noted, calls follow the shape of the dose curve; as a rule, active = well fitted curve in the direction sought with a large enough effect; inconclusive = small, poorly fitted or top-dose-only effect, or another doubt; inactive = no such curve, though single readings can be large; an effect the other way counts as inactive or inconclusive. Unless noted, % is scaled to controls: 0 for no effect and ±100 for the full control effect.

SMILES	ALOX12 inh	HT1080NT lethal	HT1080 IDH1KD tx	DT40 TDP1 no CPT	IL1B secr inh	TDP1 cell CPT
COc1cccc(-c2nc(-c3ccc4c(c3)NC(=O)CO4)cs2)c1	?	-4%	-14%	5.2µM*	?	8.2µM*
CCCc1nc2ccc(Cl)cn2c1Cc1ccc(C)cc1	?	-17%	?	23µM*	38	23µM*
COc1ccc(F)cc1-c1ccc(C(=O)O)cc1	9%[12.5 µM]	/	/	/	/	/
CCCCCCCC/C=N/NC(=O)c1ccc(C(C)(C)C)cc1	55%	/	/	/	/	/
CCS(=O)(=O)N1C[C@@H](Oc2cccnc2)C[C@H]1C(=O)N1CCCC1	14%	/	/	/	/	/
CCC(C)NC(=O)Cc1ccc(-c2ccccc2)cc1 (stereo unspecified)	-6%	-5%	1%	21µM*	-8	?
OC(CN1CCCCC1)c1ccccc1 (stereo unspecified)	/	/	/	3%	/	0%
O=S(=O)(c1ccccc1)N1CCN(S(=O)(=O)c2ccccc2)CC1	/	/	/	-1%	/	17%
CC(C)C(NC(=O)c1ccc(CO)cc1)C(=O)O (stereo unspecified)	6%	/	/	/	/	/
C=CCSc1nc2c(C(=O)OCC)nnn2c2ccccc12	0%	-8%	-13%	9.2µM*	2	?
CCCN(CCC)S(=O)(=O)c1ccc(C(=O)Nc2nc3c(s2)CCc2ccccc2-3)cc1	11%	18µM*	?	15µM*	38	16µM*
O=C(NCc1ccccc1)C1CCN(c2cn[nH]c(=O)c2)C1 (stereo unspecified)	24%	/	/	/	/	/
Cc1ccc(-c2nc(C3CCCN(S(=O)(=O)c4ccc(C)cc4)C3)no2)cc1 (stereo unspecified)	24%[57.4 µM]	4%	0%	?	0	16µM*
O=C(NCCSCc1ccco1)Nc1cccc(Cl)c1	?	-9%	-4%	?	?	?
Cc1ccccc1CS(=O)(=O)c1ccc(C(=O)N2CCOCC2)cc1[N+](=O)[O-]	16%	0%	1%	12µM*	-88*	?
CC(C)c1noc([C@@H]2C[C@@H](O)CN2Cc2ccc(CO)o2)n1	-23%[176 µM]	/	/	/	/	/
COc1ccc(NC(=O)c2ccco2)cc1NC(=O)c1cc2ccccc2o1	3%	14%	2%	15µM*	11	23µM*
CN(C)CCCN(C(=O)c1ccc2c(c1)CCCC2)c1nc2c(F)cccc2s1	?	-17%	0%	23µM*	-62*	21µM*
O=c1ccc2cc(O)c(O)cc2o1	?	?	?	?	19	16µM*
Cc1n[nH]c(C)c1Br	37%	/	/	/	/	/
Cc1cc(C(=O)CCC(=O)N(C)CC(=O)Nc2ccccc2Br)c(C)s1	-19%	-2%	2%	-10%	-6	-21%
CCc1ccc(/C=C2/SC(=S)N(CCC(=O)Nc3ccc(C(=O)O)cc3)C2=O)cc1	-25%	/	/	/	/	/
O=C(O)c1cc(O)c2ccccc2c1O	71µM*	/	/	/	/	/
COc1ccc(C(=O)NC(C)CCc2ccccc2)c(O)c1 (stereo unspecified)	-2%	0%	-16%	?	-55*	?
COc1ccc(/C=C/c2ccnc3ccccc23)cc1	/	/	/	32µM*	/	11µM*

Screens: PubChem, National Center for Advancing Translational Sciences (NCATS)
